Source: PubChem
Pf Dd2 growth: blocks in vitro growth of P. falciparum Dd2. P. falciparum Dd2 growth, SYBR Green, 72 h. Potency, µM (top dose mostly 28.9 µM), for inactives: top-dose activity, negative = inhibition, actives largely listed as inhibitors. 120,000 tested, 4.3% active. AID 1347417; active means well fitted inhibition curve with a large enough effect;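 further: plate controls were DMSO vehicle for no effect and reference drug for full effect; nearly all actives have a fitted effect of over 65% in size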
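Readout: SYBR Green fluorescence, 485 nm excitation, 535 nm emission, after ~16 h lysis at 37C. Before that, Dd2-infected red cells (2.5% hematocrit) grew 72 h with compound, 29 uM top final concentration.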
Active calls of the source: *; i = inactive; [ ] = remark or other dose. Many of the other results were omitted from the sample, so hits are more common in it than they were. Potency means the concentration at half of the fitted maximal effect.

SMILES	Pf Dd2 growth
CN(C)CCN1CC[C@H]2CN(S(=O)(=O)c3ccccc3)CC[C@H]2CC1=O	-11%[44.1 µM]
COc1ccc(-c2cn(C)c(=O)n3cc(CN4CC[S+](=O)([O-])CC4)nc23)cc1OC	i
Cn1cc(CN[C@H]2C[C@H]3C(=O)NC[C@@H](CCC(=O)N4CCc5ccccc54)N3C2)c2ccccc21	-11%
CCOc1ccc(-c2nnc(SCC(=O)NCCc3ccc(OC)c(OC)c3)nc2-c2ccc(OCC)cc2)cc1	-26%
CN1CC(=O)N(c2ccccc2F)Cc2c(NCCCO)ncnc21	19%[44.1 µM]
CS(=O)(=O)N1CCCCCCNC(=O)[C@@H]2C[C@@H](c3nc(-c4cccnc4)no3)C[C@@H]21	i
Cc1nn(-c2ccc(C(C)C)cc2)c(C)c1[C@@H]1C=C[C@@H](NC(=O)NC2CCCCC2)C1	10µM*
Cc1ccc(C)c(CN2CCC(CNC(=O)c3occc3C)C2)c1 (stereo not drawn)	-7%
O=C1Nc2ccc(-c3ccc4c(c3)OCO4)cc2C(=O)N2CCN(C(=O)c3cccs3)C[C@@H]12	13µM*
COCCn1c(=O)n([C@H]2CCCN(C(=O)c3cc(F)ccc3F)C2)c2ncccc21	4%
COc1ccc(C2C=C(c3ccccc3)Nc3nc(NC(=O)/C=C/c4ccc(F)cc4)nn32)cc1 (stereo not drawn)	13µM*
O=C(Cc1ccc(F)cc1)N1CCN(c2cc(C(F)(F)F)ncn2)CC1	i
Cc1ccc(CNC(=O)CC2CCOCC2)cc1	58%
O=C(c1nc(-c2ccc(F)cc2)c2cnccn12)N1CCCC1	6.3µM*
CCCCc1nn(CC(=O)N2CCC(COC)C2)c(=O)n1Cc1ccccc1 (stereo not drawn)	-7%
Cc1cnc(C2CCC2)n1CCNC(=O)c1cc(C2CC2)[nH]n1	-4%
N#Cc1cccc(CN2CCN(c3nccc(Cl)n3)C(=O)C2)c1	-22%[44.1 µM]
O=C(NCc1ccc2c(c1)OCO2)c1ccc2c(c1)N(Cc1c(F)cccc1Cl)C(=O)c1ccccc1S2	7.1µM*
Cc1oc(-c2ccccc2)nc1Cn1c(=O)cc(-c2ccccc2)c2c(C)nn(C)c21	10µM*
COc1ccc(NC(=O)c2cc(C3CC3)nc3c2c(C)nn3-c2ccccc2)cc1OC	13%
O=C1C(N2CCN(Cc3ccc[nH]3)CC2)CCN1Cc1cccnc1 (stereo not drawn)	i
Cc1ccc(CNC(=O)CCCCn2c(=O)c3ccccc3n(Cc3ccc(C)cc3)c2=O)cc1	i
CCOc1ccc(NC(=O)Cn2cc(C(=O)c3ccc(C)cc3)c(=O)c3cc4c(cc32)OCO4)cc1	-9%
O=C(COc1ccccc1)Nc1ccc([C@@H](O)[C@H]2COCC(=O)N2)cc1	i
CC1CCN(c2ccc(CNC(=O)CC3=C4CCCCC4N(C)C3=O)cc2)CC1 (stereo not drawn)	10µM*
SMILES	Pf Dd2 growth
Cn1cccc1C(=O)N1CCC(n2cnnc2-c2ccccc2)C1 (stereo not drawn)	-18%
Cc1cc(C)c(C(=O)N2CCC(=O)N(CC3CC3)C(C(C)C)C2)cc1C (stereo not drawn)	-19%
COc1cccc(/C=C/C(=O)Nc2ccc3nc(N4CCN(C)CC4)cc(C)c3c2)c1OC	1.3µM*
Cc1ccc(C)c(S(=O)(=O)c2nnn3c2nc(Nc2ccc(F)c(Cl)c2)c2sccc23)c1	13µM*
O=C(NCC1CCOCC1)c1cccc(C(F)(F)F)c1	16%
O=C(c1ccco1)N1C[C@@H](CO)[C@H](c2ccncc2)C1	9%
CNC(=O)[C@@H](CC(C)C)N1CCC[C@H]1C(=O)N1CCN(C)CC1	1%[44.1 µM]
CN(C)c1ccc(CN2CCC[C@H]2c2nc(-c3ccnc(N4CCC(C(N)=O)CC4)c3)no2)cc1	i
Cc1cccc(-c2nocc2CCC(=O)NC2CCN(Cc3ccccc3)CC2)c1	i
O=C(NCCCc1ccccc1F)[C@@]12CNC[C@@H]1CN(Cc1ccccc1)C2	7.9µM*
CCn1ncc(CN2CCCCCCN(C)C(=O)[C@@H]3CCC[C@@H]32)c1C	-14%
CCN(CC)CCCNC(=O)CSc1nc2nc(C)c(Cc3c(F)cccc3Cl)c(C)n2n1	-29%
CCc1cc(=O)n(CC(=O)Nc2ccc(N(C)C)cc2)c(-c2cccc(F)c2)n1	i
COc1ccc(C(=O)Nc2cc(C(C)C)c(O)c(S(=O)(=O)c3ccc(OC)cc3)c2C)cc1	i
COc1ccc(NC(=O)c2ccc3c(c2)OCCN(Cc2ncccn2)C3)c(F)c1	-11%[44.1 µM]
COc1cc(Cl)c(C)cc1NC(=O)c1cn(CC(C)C)c(=O)c2cc(OC)c(OC)cc12	0%
Cn1nc(C2CCCN2)c2c(C(=O)N3CCOCC3)cc(C3CC3)nc21 (stereo not drawn)	0%
CC(C)c1nc2c(c(-c3ccc(Cl)cc3)n1)CCN(C(=O)c1ccc(C(F)(F)F)cc1)CC2	10µM*
COc1ccc(NC(=O)c2c(NC(=O)C(F)(F)F)sc3c2CCCCC3)cc1	3.2µM*
COC(=O)COCC(=O)NC[C@@H]1C=C(C)[C@H](CC(=O)NCc2ccc(F)cc2)C[C@H]1C(C)C	-14%
Cc1noc(C)c1S(=O)(=O)N1CCC(Cc2nc(-c3ccncc3)n[nH]2)C1 (stereo not drawn)	i
COc1ccc(-c2nc3c(c(-c4ccccc4)n2)CN(C(=O)c2cccc(Cl)c2)CC3)cc1	i
O=C(Nc1cccc(F)c1)N1Cc2[nH]cnc2C[C@H]1c1nc(-c2ccccc2)no1	-24%[44.1 µM]
O=C(c1cccc(Cl)c1)N1CCCC2(Cc3ccccc3NC2=O)C1 (stereo not drawn)	i
CCOC(=O)c1nc(Nc2ccccc2C)c2ccccc2n1	28%
SMILES	Pf Dd2 growth
COc1ccc(OC)c(S(=O)(=O)N2CCCC(Cn3c(C)nc4cccnc43)C2)c1 (stereo not drawn)	i
Cn1ccc2cc(-c3ccc4c(n3)c(=O)ncn4CC3CC3)ccc21	i
CC(C)c1ccccc1NC(=O)CN1C(=O)NC2(CCOCC2)C1=O	8%
O=C(NCc1cccc(F)c1)N1CCCC(Cn2cnc3cccnc32)C1 (stereo not drawn)	-14%
O=C(C[C@H]1NC(=O)c2ccccc2NC1=O)Nc1ncc[nH]1	-24%
CCOC(=O)c1c(NC(=O)C(C)Sc2cn(CCNC(=O)c3c(F)cccc3F)c3ccccc23)sc2c1CCC2 (stereo not drawn)	7.9µM*
O=C(Cc1c[nH]c2ncc(-c3cccnc3)cc12)NCCc1ccccn1	-7%[44.1 µM]
CCCN(CCC)CCCNC(=O)C1CCN(S(=O)(=O)c2cccc3nsnc23)CC1	i
CNC(=O)N1C[C@@H](CN(C)C)[C@H](NC(=O)c2ccco2)C1	16%
OC[C@@H]1CN(Cc2ccco2)C[C@H]1c1ccccn1	i
CCOCCN1C(=O)COC[C@@H]1[C@H](O)c1ccc(NC(=O)c2ccco2)cc1	-15%[44.1 µM]
COC[C@@H]1CN(C(=O)COc2ccc(F)cc2)C[C@H]1c1nc(C)no1	6%
CCNC(=O)N[C@H]1CO[C@H]2[C@@H]1OC[C@@H]2Nc1nccc(-c2ccc(OC)cc2)n1	i
CC(C)NC(=O)c1nc(-c2ccc(Cl)cc2)c2ccccn12	2%
